# Measured values reported in PubChem BioAssay (NCATS).
# “And” between values parts separate entries of the source, which are not always exact repeats. Equal values may be shown once. Results filed as inconclusive are left out. Entries that show only a call come without a potency. The source made the active and inactive calls. Unless noted, the call rests on the fitted dose curve; in most records, active means well fitted curve in the direction sought with a large enough effect; inconclusive means small, poorly fitted or top-dose-only effect, or another doubt; inactive means no such curve, though single readings can be large; an effect the other way counts as inactive or inconclusive.
# Key:
# [1] = biological target: Nicotinamide N-methyltransferase (Homo sapiens) (UniProt P40261); assay: Confirmatory Screen for Target Class Profiling of Small Molecule Inhibitors of Methyltransferases (AID 1745852); details: MTase-Glo luminescence, SAH detection, recombinant enzyme; measured here: NNMT max response; stronger effect = lower value
# Sequence of Nicotinamide N-methyltransferase (Homo sapiens) (P40261 whole entry, looked up): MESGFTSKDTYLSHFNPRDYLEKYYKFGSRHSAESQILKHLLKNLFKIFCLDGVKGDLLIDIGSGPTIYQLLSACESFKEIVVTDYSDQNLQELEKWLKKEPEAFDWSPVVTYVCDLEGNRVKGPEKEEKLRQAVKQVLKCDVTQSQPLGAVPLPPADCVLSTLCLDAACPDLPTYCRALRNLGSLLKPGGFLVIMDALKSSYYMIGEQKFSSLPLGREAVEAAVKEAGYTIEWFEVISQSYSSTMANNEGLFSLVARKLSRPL
# [2] = biological target: Phenylethanolamine N-methyltransferase (Homo sapiens) (UniProt P11086); assay: as above; details: MTase-Glo luminescence, SAH detection, recombinant enzyme; measured here: PNMT max response; stronger effect = lower value
# Sequence of Phenylethanolamine N-methyltransferase (Homo sapiens) (P11086 whole entry, looked up): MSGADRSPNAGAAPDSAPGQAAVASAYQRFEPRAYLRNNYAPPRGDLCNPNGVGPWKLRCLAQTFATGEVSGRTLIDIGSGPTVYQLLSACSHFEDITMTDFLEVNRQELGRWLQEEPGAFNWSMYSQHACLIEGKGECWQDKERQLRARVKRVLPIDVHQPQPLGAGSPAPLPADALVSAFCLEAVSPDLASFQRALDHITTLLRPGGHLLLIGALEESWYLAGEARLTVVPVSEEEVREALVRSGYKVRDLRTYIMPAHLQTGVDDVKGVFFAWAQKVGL
# [3] = biological target: Metallo-beta-lactamase type 2 (Klebsiella pneumoniae) (UniProt C7C422); assay: qHTS to identify inhibitors of the New Delhi Metallo-beta-lactamase (NDM): assay validation screen against the NCATS LOPAC Collection (AID 1794843); details: NDM-1 enzyme, nitrocefin hydrolysis, absorbance 485 nm; series mostly up to 38.4 µM;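 further: nitrocefin turnover by NDM-1 measured as 485 nm absorbance at plateau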
# Sequence of Metallo-beta-lactamase type 2 (Klebsiella pneumoniae) (C7C422 whole entry, looked up): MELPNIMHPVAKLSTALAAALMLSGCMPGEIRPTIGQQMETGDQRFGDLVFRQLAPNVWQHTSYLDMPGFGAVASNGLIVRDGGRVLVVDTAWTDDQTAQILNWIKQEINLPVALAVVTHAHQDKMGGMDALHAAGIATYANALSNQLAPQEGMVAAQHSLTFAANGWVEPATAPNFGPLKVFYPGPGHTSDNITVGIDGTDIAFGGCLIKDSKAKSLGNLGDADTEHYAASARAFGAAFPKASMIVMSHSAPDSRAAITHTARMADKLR
# Method in brief: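 Enzyme 2 nM final, 50 mM HEPES pH 7.0, 1 uM ZnSO4, 0.01% Tween20; cpds in DMSO, preincub w/ enzyme; + nitrocefin (50 uM stock); A485 at plateau; no-enzyme column as blank.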
# [4] = NCATS anti-infectives library activity on HEK293 viability as a counter-qHTS vs the C. elegans viability qHTS (AID 1745854); details: HEK293 viability counter-screen; series mostly up to 41.8 µM
# Method in brief: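 CellTiter-Glo luminescence, read on a CCD imager, scored viability of HEK293 cells after 24 hr compound exposure at 37C. Library tested in several concentrations, 1:5 steps, up to 41.7 uM; digitonin served as control.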
# [5] = NCATS anti-infectives library activity on the primary C. elegans qHTS viability assay (AID 1745855; calls by dose curve; further: potency means the concentration at half of the fitted maximal effect); details: C. elegans worm area imaging, day 7
# Method in brief: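 Titration-based screen in worms: eggs hatched overnight in M9, L1 larvae fed TOP10 capsules in S medium with compound, incubated 21 °C for 7 days; fluorescent objects gated by size and intensity at days 0, 3 and 7.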
# [6] = Viability counterscreen for antagonist of constitutive androstane receptor (CAR) against the NCATS DSHEA and TCM libraries (AID 1794837); details: CAR reporter cell line viability counterscreen, qHTS; series mostly up to 40 µM;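 further: compound exposure lasted 24 h before viability reading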
# From the text: (§1) Assay Development and Screening Technology Laboratory (ADST)
# (§2) National Center for Advancing Translational Sciences (NCATS), Rockville, MD
# (§3) National Institute of Health (NIH), Bethesda, Maryland
# Dietary Supplements and Natural Products have minor oversight of their safety and efficacy. We assembled a collection of Dietary Supplements and Natural Products (DSNP) as well as Traditional Chinese Medicinal (TCM) Plant extracts, which were screened against an in vitro panel of assays, including a liver cytochrome p450 enzyme panel, CAR/PXR signaling pathways, and P-gp transporter assays, to assess their activity. This pipeline facilitated the interrogation of Natural Product-Drug Interaction (NaPDI) through prominent metabolizing pathways. In addition, we compared the activity profiles of the DSNP/TCM substances with those of an approved drug collection. […] Overall, we highlight four significant bioactivity profiles (measured by p-values) as examples of this prediction. […]
# 8; Detector 1; Fluorescence intensity; ViewLux plate reader (excitation 405 nm, emission 540 nm). […]
# 11; Detector 2; Luminescence intensity; ViewLux. […]
# 8. Fluorescence intensity (Ex/Em = 405 nm/540 nm) is obtained using the ViewLux plate reader to determine cell viability. […]
# 10. Luminescence intensity is read using the ViewLux detector. […]
# [7] = Viability counterscreen for agonist of constitutive androstane receptor (CAR) against the NCATS DSHEA and TCM libraries (AID 1794838); details: HepG2 cell viability counterscreen, CAR agonist assay, co-treated with 0.75 µM CAR antagonist; series mostly up to 40 µM;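 further: HepG2 cells with CYP2B6 reporter and hCAR plus 0.75 µM PK11195 antagonist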
# Method in brief: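 HepG2-CYP2B6-hCAR cells (2,500/well) treated 24 h at 37C with compounds plus 0.75 uM PK11195; viability read by CellTiter-Fluor fluorescence, Ex/Em 405/540 nm.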
# [8] = biological target: Nuclear receptor subfamily 1 group I member 3 (Homo sapiens) (UniProt Q14994); assay: Primary qHTS for agonist of constitutive androstane receptor (CAR) against the NCATS DSHEA and TCM libraries (AID 1794839); details: CAR agonist reporter cells, qHTS luminescence, CAR antagonist co-added at 0.75 µM; series mostly up to 40 µM;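 further: HepG2 cells expressing human CAR with a CYP2B6 reporter plus PK11195 antagonist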
# Sequence of Nuclear receptor subfamily 1 group I member 3 (Homo sapiens) (Q14994 whole entry, looked up): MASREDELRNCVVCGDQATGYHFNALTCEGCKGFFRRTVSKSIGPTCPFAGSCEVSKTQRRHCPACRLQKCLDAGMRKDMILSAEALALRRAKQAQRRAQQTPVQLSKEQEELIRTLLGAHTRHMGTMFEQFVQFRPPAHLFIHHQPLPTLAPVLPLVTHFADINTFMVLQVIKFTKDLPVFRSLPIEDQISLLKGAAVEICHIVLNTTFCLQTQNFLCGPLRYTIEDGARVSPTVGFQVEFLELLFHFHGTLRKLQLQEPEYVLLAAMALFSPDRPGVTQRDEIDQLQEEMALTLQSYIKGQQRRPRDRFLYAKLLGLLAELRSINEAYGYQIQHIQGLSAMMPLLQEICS
# Method in brief: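 HepG2-CYP2B6-hCAR cells, 2,500/well, attached 5 h, then dosed with 0.75 µM PK11195 (final) for 24 h at 37 °C. Luciferase luminescence read (ONE-Glo); CellTiter-Fluor viability (Ex/Em 405/540 nm) in same wells; CITCO positive control.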
# [9] = HepG2 viability counterscreen (readout 2: ATP content) against the NCATS DSHEA and TCM libraries (AID 1794840); details: ATP content luminescence; series mostly up to 27.3 µM
# Method in brief: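 HepG2 cells, 1,000/well, attached ~4 h, then exposed ~24 h at 37C to substances. Protease activity read by fluorescence of 25 uM GF-AFC (Ex/Em 380/510 nm) after 30 min; ATP then by CellTiter-Glo luminescence.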
# [10] = HepG2 viability counterscreen (readout 1: protease activity) against the NCATS DSHEA and TCM libraries (AID 1794841); details: qHTS concentration series; series mostly up to 27.3 µM;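 further: cells exposed to compounds for about 24 h before the protease read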
# From the text: as §1, §2, §3
# Dietary Supplements and Natural Products have minor oversight of their safety and efficacy. We assembled a collection of Dietary Supplements and Natural Products (DSNP) as well as Traditional Chinese Medicinal (TCM) Plant extracts, which were screened against an in vitro panel of assays, including a liver cytochrome p450 enzyme panel, CAR/PXR signaling pathways, and P-gp transporter assays, to assess their activity. This pipeline facilitated the interrogation of Natural Product-Drug Interaction (NaPDI) through prominent metabolizing pathways. In addition, we compared the activity profiles of the DSNP/TCM substances with those of an approved drug collection. Many of the approved drugs have well-annotated mechanisms of action (MOA) while the MOAs for most of the DSNP and TCM samples remain unknown. Based on the premise that compounds with similar activity profiles tend to share similar targets or MOA, we clustered the library activity profiles to identify overlap with the NCATS Pharmaceutical Collection to predict the MOAs of the DSNP/TCM substances. Overall, we highlight four significant bioactivity profiles (measured by p-values) as examples of this prediction. In addition, to assess broad cytotoxicity, we employed screening against a HepG2 cell line.
# To this end, we profiled both collections for potential CAR and/or PXR activity, employing a previously published 1536-well qHTS assay. […]
# 7; Read 1; Fluorescence; EnVision plate reader excitation 380 nm, emission 510 nm. […]
# 11; Read 2; Luminescence; ViewLux plate reader. […]
# 7. After incubation, plates were read for fluorescence intensity (Ex/Em = 380 nm/510 nm) on an EnVision detector (PerkinElmer, Shelton, Connecticut).
# 8. Once the detection for fluorescence was completed, plates were dispensed with 3 uL of CellTiter-Glo (Promega, Madison, WI). […]
# 11. Plates were then read for luminescence intensity on a ViewLux detector. […]
smiles,measurement,setting,value
NO,activity,[1],-5.7%
same,activity,[2],4.25%
same,Potency,[3],inactive
CC[C@@H](C)[C@H]1O[C@]2(CC[C@@H]1C)C[C@@H]1C[C@@H](C/C=C(\C)[C@@H](O[C@H]3C[C@H](OC)[C@@H](O[C@H]4C[C@H](OC)[C@@H](O)[C@H](C)O4)[C@H](C)O3)[C@@H](C)/C=C/C=C3\CO[C@@H]4[C@H](O)C(C)=C[C@@H](C(=O)O1)[C@]34O)O2,outcome,[4],inactive
same,Potency,[5],5.8 nM (active)
O=C(O)c1cc(O)c(O)c(O)c1,outcome,[6],inactive
same,outcome,[7],inactive
same,outcome,[8],inactive
same,outcome,[9],inactive
same,outcome,[10],inactive
O=Nc1ccc2oc(=O)ccc2c1,activity,[1],-0.856%
same,activity,[2],5.38%
same,Potency,[3],inactive
CCCCCCOc1ccccc1C(N)=O,outcome,[4],inactive
O=C1C(SCCO)=C(SCCO)C(=O)c2ccccc21,activity,[1],-76.1%
same,activity,[2],-72.3%
same,Potency,[3],inactive
CC(C(=O)O)c1ccc(C(=O)c2cccs2)cc1 (centres undefined),outcome,[4],inactive
COC(=O)C1=C(C)NC(C)=C(C(=O)OC)C1c1cccc(NC(=O)NCCCN2CCC(c3cccc(OC)c3)CC2)c1,activity,[1],-24.5% and -25.9%
same,activity,[2],0.516% and -5.06%
same,Potency,[3],inactive
Oc1ccccc1O,activity,[1],-3.91%
same,activity,[2],8.37%
same,Potency,[3],inactive
CCOC(=O)N1CCN(/[N+]([O-])=N/Oc2ccc([N+](=O)[O-])cc2[N+](=O)[O-])CC1,activity,[1],-19%
same,activity,[2],-3.94%
same,Potency,[3],inactive
O=[N+]([O-])c1ccc(CNc2nc(NCc3cccc(C(F)(F)F)c3)nc3nc[nH]c23)cc1,activity,[1],-49.3% and -10.9%
same,activity,[2],-13.5% and 7.65%
same,Potency,[3],inactive
CCN(CC)CCCCNc1ncc2cc(-c3c(Cl)cccc3Cl)c(NC(=O)NC(C)(C)C)nc2n1,activity,[1],-17.4% and -14.9%
same,activity,[2],-6.92% and -0.98%
same,Potency,[3],inactive
CC(=O)SCC[N+](C)(C)C,Potency,[3],inactive
CC1OC1P(=O)(O)O (centres undefined),Potency,[3],inactive
O=C(/C=C/c1ccc(O)cc1)c1ccc(O)cc1O,Potency,[3],inactive
O=C1NC(=O)/C(=C/c2ccc3nccnc3c2)S1,Potency,[3],inactive
CCCCCCCCCCCCCCCCCC(=O)O,outcome,[9],inactive
same,outcome,[10],inactive
CN1[C@@H](CC(=O)c2ccccc2)CCC[C@H]1C[C@H](O)c1ccccc1,Potency,[3],inactive
COC(=O)c1c(C)[nH]c(C)c1C(=O)c1ccccc1Cc1ccccc1,Potency,[3],inactive
N#C/C(=C\c1ccc(-c2cc(Cl)ccc2Cl)o1)C(=O)Nc1cccc2ncccc12,Potency,[3],inactive
NCCSSCCN,Potency,[3],inactive
CCC(CO)Nc1nc(NCc2ccccc2)c2ncn(C(C)C)c2n1 (centres undefined),Potency,[3],inactive
CC(C)Cc1ccc([C@H](C)C(=O)O)cc1,Potency,[3],inactive
COc1ccc(C(=O)/C(Cc2cc(OC)c(OC)c(OC)c2)=C(\C(=O)O)c2ccc3c(c2)OCO3)cc1,Potency,[3],inactive
O=S(=O)(c1cccc2c(I)cccc12)N1CCCNCC1,Potency,[3],inactive
CC[C@H]1OC(=O)[C@H](C)[C@@H](O[C@H]2C[C@@](C)(OC)[C@@H](O)[C@H](C)O2)[C@H](C)[C@@H](O[C@@H]2O[C@H](C)C[C@H](NC)[C@H]2O)[C@](C)(O)C[C@@H](C)CN(C)[C@H](C)[C@@H](O)[C@]1(C)O,Potency,[3],inactive
Nc1nc(Cl)nc2c1ncn2[C@@H]1O[C@H](CO)[C@@H](O)[C@H]1O,Potency,[3],inactive
O=c1[nH]c2cc(C(F)(F)F)ccc2n1-c1cc(C(F)(F)F)ccc1O,Potency,[3],inactive
CN1CC(=O)N/C1=N/C(=O)Nc1cccc(Cl)c1,Potency,[3],inactive
NC(N)=NC(=O)c1nc(Cl)c(N2CCCCCC2)nc1N,Potency,[3],inactive
CC[C@H]1OC(=O)[C@H](C)C(O[C@H]2C[C@@](C)(OC)[C@@H](O)[C@H](C)O2)[C@H](C)[C@@H](OC2O[C@H](C)C[C@H](N(C)C)[C@H]2O)[C@](C)(O)C[C@@H](C)CN(C)[C@H](C)[C@@H](O)[C@]1(C)O (some centres undefined),Potency,[3],inactive
NC(=O)C(=O)O,Potency,[3],inactive
O=C(/C=C/c1ccc(O)c(O)c1)OCCc1ccccc1,Potency,[3],inactive
Nc1nc(Nc2ccccc2)nc2c1ncn2[C@@H]1O[C@H](CO)[C@@H](O)[C@H]1O,Potency,[3],inactive
COc1cc2c(CCNC(C)=O)c[nH]c2cc1Cl,Potency,[3],inactive
CC(=O)N[C@H](C(=O)O)C(C)(C)SN=O,Potency,[3],inactive
Nc1ccn([C@@H]2O[C@H](CO)[C@@H](O)[C@@H]2O)c(=O)n1,Potency,[3],inactive
CCCCCCCCCCCCCCCCCCN(CCCCCCCCCCCCCCCCCC)CCCN(CCO)CCO,Potency,[3],inactive
CC12C(=O)OC(=O)C1(C)C1CCC2O1 (centres undefined),Potency,[3],inactive
CC(N)C(=O)OC(C)(C)Cc1ccc(Cl)cc1 (centres undefined),Potency,[3],inactive
NCCCS(=O)(=O)O,Potency,[3],inactive
Fc1ccc2[nH]c(CN3CCN(c4ccccn4)CC3)cc2c1,Potency,[3],inactive
NC(CCCP(=O)(O)O)C(=O)O (centres undefined),Potency,[3],inactive
O=C1/C(=C/c2ccsc2)CC/C1=C\c1cccs1,Potency,[3],inactive
COc1cccc(OC)c1OCCNCC1COc2ccccc2O1 (centres undefined),Potency,[3],inactive
O=[N+]([O-])c1ccc2c(c1)S(=O)(=O)C=C2,Potency,[3],inactive
C#C[C@]1(O)CC[C@H]2[C@@H]3CCC4=Cc5oncc5CC4(C)[C@H]3CCC21C (some centres undefined),Potency,[3],inactive
